MARV entry inh = Marburg virus entry inhibition | Marburg virus pseudotyped entry inhibition, cell reporter | Potency, µM (series often up to 37.8 µM), for inactives: at the highest dose activity change, negative = inhibition, hits mostly inhibitors | 300,000 tested, 1.8% active | AID 540276; calls by dose curve; tested in HEK293 cells; note: potency is the fitted concentration of half-maximal effect; % is set by controls: 0 for no effect and ±100 for the full control effect
Shiga inhibitor = blocks Shiga toxin action in Vero cells; 290,000 tested, 9.2% active; AID 2315; Vero cells, Shiga toxin protein synthesis inhibition reporter; inhibition, % at 38.7 µM; in the data active = inhibition mostly above about 28%, no sharp cut-off; inactive = mostly below about 43%; note: 0% is about no effect
Cycloheximide cs = counter-screen hit for Shiga toxin inhibitors, cycloheximide. cell reporter, cycloheximide protein synthesis inhibition counterscreen. max response, %. 300,000 tested, 12% active; in the data active = max response mostly above about 13%, no sharp cut-off; inactive = mostly below about 14%; note: read at 38.3 µM for the half of the compounds with a filed dose; 0% is about no effect
Lassa entry inh = Lassa virus entry inhibition | 300,000 tested, 1.2% active | Potency, µM (highest dose often 37.9 µM), for the others: top-dose activity change, negative = inhibition, usual class: inhibitors | AID 540256 | Lassa virus pseudotype entry inhibition, cell reporter; calls by dose curve; tested in HEK293 cells; note: potency is the fitted concentration of half-maximal effect; % is set by controls: 0 for no effect and ±100 for the full control effect; nearly all actives have a fitted effect of over 50% in size
Starred values were filed as active, the others as inactive; ? = inconclusive; . = no result shown; [ ] = another dose, or the depositor's remark. Hits are enriched below; roughly 12% of the tested compounds scored in any of these assays.

SMILES	MARV entry inh	Shiga inhibitor	Cycloheximide cs	Lassa entry inh
CCCCCCCCC/C(=N\O)c1ccccn1	?	83*	24*	?
O=C(NC1CCN(S(=O)(=O)c2ccc(F)cc2)CC1)c1cccc(F)c1	.	-1	1	.
Cn1cccc1C(=O)C(=O)Nc1ccc(F)c(F)c1	?	82*	45*	?
O=C1c2ccccc2NC(c2ccccn2)N1c1ccc(Cl)cc1 (stereo not given)	3%	71*	31*	?
O=C(Nc1cccnc1Cl)c1cc(-c2ccc(Br)cc2)on1	-3%[46.1 µM]	16	-4	13%
CC[C@@]1(c2ccccc2OC)C(=O)N(C(=O)OC)N1C(=O)OC	.	24*	25*	.
C(C#CCCCCCCCCC[n+]1ccccc1)#CCCCCCCCCC[n+]1ccccc1	2.5µM*	-9	-3	?
Cc1cc2occ(CC(=O)OCC(=O)Nc3sc4c(c3C#N)CCC(C)C4)c2cc1C (stereo not given)	1%	28	8	1%
O=C(c1cc(-c2ccccc2Cl)on1)N1CCN(C(=O)c2ccco2)CC1	1%	-11	-3	8%
Cc1cc(N2CCOCC2)n2ncc(-c3ccc(Cl)cc3)c2n1	-2%[46.1 µM]	120*	75*	-16%
CN(C)/C=N/C(=S)Nc1ccc(Cl)cc1Cl	-13%[46.1 µM]	74*	57*	?
Cc1ccc2nc(NC(=O)C3CCN(c4ncnc5sc(C)c(C)c45)CC3)sc2c1	8%	21	18*	29%
CCC(C)(C)NC(=O)CN(C(=O)C(=O)Nc1ccc2c(c1)OCCO2)C1CC1	?	14	12*	17%
O=C(CSc1nc2c([nH]c3ccccc32)c(=O)n1-c1ccc(F)cc1)NC1CCCCC1	.	.	.	0%[46.1 µM]
COc1ccc(Cn2c(C)nnc2-c2cnn(C)c2N)cc1	-21%[46.1 µM]	6	2	8%[46.1 µM]
COC[C@H]1OC(=O)c2coc3c2[C@@]1(C)C1=C(C3=O)[C@H]2CCC(=O)[C@@]2(C)C[C@H]1OC(C)=O	0.045µM*	.	.	.
Cn1c(=O)[nH]c2nnc(-c3ccc(Cl)c(Cl)c3)nc2c1=O	?	50*	25*	10µM*
O=C(CSc1nnc2ccccn12)N1CCOCC1	24%	-5	3	4%
O=C(Nc1ccc(-c2nc3ncccc3o2)cc1)c1ccco1	19%	66*	27*	-5%
O=C(C[n+]1ccc(-c2nnc3n2CCC3)cc1)c1ccc(Cl)cc1	-7%	-11	-2	3%
Cc1cccc(OCC(=O)O/N=C(\N)c2ccccn2)c1C	23%	65*	28*	?
N#C/C(=N/Nc1ccc([N+](=O)[O-])cc1)C(=N)N1CCCCC1	-25%[46.1 µM]	104*	31*	?
Nc1ccccc1SC1CC(=O)N(Cc2ccccc2)C1=O (stereo not given)	-1%[46.1 µM]	-12	-4	1%
COc1ccc(N(Cc2ccccc2)N=O)cc1	12%[46.1 µM]	.	18*	11%[46.1 µM]
Cc1ccc(OCC(=O)NC2CC(C)(C)NC(C)(C)C2)c(C)c1	-4%[46.1 µM]	15	-1	-21%[46.1 µM]
SMILES	MARV entry inh	Shiga inhibitor	Cycloheximide cs	Lassa entry inh
Cc1cccc(C(=O)N(Cc2ccco2)Cc2ccccc2F)c1	-6%[46.1 µM]	.	.	21%[46.1 µM]
Cc1nc(-c2c(-c3ccc(O)cc3O)noc2C(F)(F)F)cs1	?	28	11	?
Cc1ccc(CN=c2c([N+](=O)[O-])nn(-c3cccc(Cl)c3)n2O)cc1	17%[46.1 µM]	7	8	?
COc1ccc(CSc2ncnc3sccc23)cc1F	-15%	55*	12	1%
O=C(/C=C/c1ccc([N+](=O)[O-])cc1)OCC(=O)N1c2ccccc2Sc2ccccc21	-5%	-12	-2	?
CCCN(CC1CC1)c1cc2c(c3c1ccn3C)C1CCC2C1 (stereo not given)	3.1µM*	.	.	.
CCOc1ccc(-c2nc(SCC(=O)NC3CCCC3)c(-c3ccccc3)[nH]2)cc1OC	?	.	.	-25%[46.1 µM]
COc1ccccc1/C=C/C=N/n1c(-c2ccccn2)n[nH]c1=S	.	64*	34*	.
Cc1cccc(C)c1NC(=O)c1ccc2c(c1)nnn2C1CCCC1	.	.	.	-18%[46.1 µM]
COc1ccccc1NC(=O)CCCC(=O)OCC(=O)c1ccc(F)cc1	17%[46.1 µM]	3	2	7%[46.1 µM]
COC1=C2C[C@H](C)C[C@H](OC)[C@H](O)[C@@H](C)/C=C(/C)[C@H](OC(N)=O)[C@@H](OC)/C=C\C=C(\C)C(=O)NC(=CC1=O)C2=O	.	-8	-1	.
CCN(c1ccccc1)S(=O)(=O)c1cc(C(=O)Nc2cccc(Cl)c2)ccc1F	?	-15	13	13µM*
CC(NC(=O)C(C)(C)C)C(c1cccs1)N1CCOCC1 (stereo not given)	-4%[46.1 µM]	-12	-1	16%
O=C(COc1ccccc1F)NC12CC3CC(CC(C3)C1)C2	.	-9	-6	.
O=C(Nc1ccccc1)Nc1ccc(F)cc1F	.	96*	40*	.
O=C(NCC(c1ccco1)N1CCN(c2ccccc2)CC1)c1cccs1 (stereo not given)	-3%	.	.	7%
O=C(Nc1cccc(C(=O)N2CCCCC2)c1)C1CCCC1	.	.	.	6%[46.1 µM]
C=CCn1nnc2sc3c(c2c1=O)CCC(C)C3 (stereo not given)	3%	49*	29*	23%
COc1cccc(/C=C2\SC(N3CCCC(C)C3)=NC2=O)c1OC (stereo not given)	.	56*	17*	.
Cc1cccc(-c2nc(SCC(=O)Nc3ccc4c(c3)OCO4)c(-c3ccccc3)[nH]2)c1	-14%[46.1 µM]	.	.	?

Screening results deposited in PubChem BioAssay by National Center for Advancing Translational Sciences (NCATS).
